# AmpC inh no detg: qHTS Inhibitors of AmpC Beta-Lactamase (assay without detergent). AmpC nitrocefin hydrolysis, absorbance 480 nm, 0.0001% Triton. Potency, µM (highest dose often 57.1 µM), usual class: inhibitors. 330,000 tested, 0.52% active. AID 485341, 2010; also: nearly all actives have a fitted effect of over 20% in size
# Target sequence (P00811 whole entry, looked up): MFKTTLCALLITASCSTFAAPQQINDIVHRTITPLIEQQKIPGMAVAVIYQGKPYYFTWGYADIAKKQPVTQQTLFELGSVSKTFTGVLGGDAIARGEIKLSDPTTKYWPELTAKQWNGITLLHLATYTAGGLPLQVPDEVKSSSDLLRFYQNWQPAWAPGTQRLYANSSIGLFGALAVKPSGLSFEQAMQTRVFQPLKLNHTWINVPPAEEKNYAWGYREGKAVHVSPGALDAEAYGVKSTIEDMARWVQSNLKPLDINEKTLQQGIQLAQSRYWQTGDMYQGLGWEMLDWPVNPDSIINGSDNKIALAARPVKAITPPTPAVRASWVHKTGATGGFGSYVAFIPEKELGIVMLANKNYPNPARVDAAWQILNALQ
#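 AmpC (5.3 nM in the dispensed reagent) in 20 mM phosphate pH 7.0 with 0.01% (detergent screen) or 0.0001% Triton X-100 was preincubated with compounds for 15 min at room temperature. Nitrocefin was then added from an 800 uM solution, and hydrolysis was followed at 480 nm.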
# Sm TGR inh: qHTS Assay for the Inhibitors of Schistosoma Mansoni Peroxiredoxins. 360,000 tested, 3% active. Potency, µM (series often up to 114 µM), actives largely listed as inhibitors. purified TGR, DTNB reduction, TNB absorbance 405 nm. AID 485364, 2010. Schistosoma mansoni thioredoxin glutathione reductase (TGR), Q962Y6; also: nearly all actives have a fitted effect of over 60% in size
#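 First, TGR (20 nM dispensed) and NADPH were mixed with compound. Second, a 15 min room-temperature incubation followed. Third, further NADPH and then DTNB were added to start the reaction. Finally, TNB absorbance was monitored kinetically.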
# AmpC detergent: qHTS Inhibitors of AmpC Beta-Lactamase (assay with detergent); P00811; AmpC hydrolysis of nitrocefin, absorbance 480 nm, 0.01% Triton; Potency, µM (titrated, usually from 114 µM), most hits filed as inhibitors; 370,000 tested, 0.041% active; AID 485294, 2010; also: nearly all actives have a fitted effect of over 25% in size
#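 AmpC (5.3 nM in the dispensed reagent) in 20 mM phosphate pH 7.0 with 0.01% (detergent screen) or 0.0001% Triton X-100 was preincubated with compounds for 15 min at room temperature. Nitrocefin was then added from an 800 uM solution, and hydrolysis was followed at 480 nm.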
# Numbers stand for hits; n = inactive; u = inconclusive; x = no result given; ! = a repeat was not active. An excerpt weighted towards active compounds, which were near 3.3% of everything screened. Calls follow the shape of the dose curve; as a rule, active = well fitted curve in the direction sought with a large enough effect; inconclusive = small, poorly fitted or top-dose-only effect, or another doubt; inactive = no such curve, though single readings can be large; an effect the other way counts as inactive or inconclusive.
SMILES,AmpC inh no detg,Sm TGR inh,AmpC detergent
Cc1cc(=O)[nH]c(SCC(=O)O)c1C#N,n,n,n
CC(C)NC(=O)COC(=O)/C=C/c1ccc(F)cc1,n,n,n
COc1cccc(CN(C)C(=O)CCC(=O)c2cc(Br)ccc2OC)c1,n,x,x
Cc1ccc(S(=O)(=O)Nc2ccc(Br)cc2C(NCC(=O)O)c2ccccc2)cc1 (configuration not stated),n,n,n
CC1=NN(c2ccc(C)cc2)C(=O)/C1=C/c1ccc(-c2cc([N+](=O)[O-])ccc2O)o1,16µM,u,n
COc1ccc(CNS(=O)(=O)NCc2ccccc2F)cc1,n,n,n
COC(=O)c1ccc(NC(=O)CN(Cc2ccccc2)S(=O)(=O)c2ccc(Cl)cc2)cc1,x,n,n
Brc1ccc2ncc(Br)cc2c1,n,n,u
Cc1nnc(NC(=O)CC(CN(C)S(=O)(=O)c2ccccc2)c2ccccc2)s1 (configuration not stated),n,u,u
COc1ccc([N+](=O)[O-])cc1NC(=O)C(C)OC(=O)/C=C/c1ccco1 (configuration not stated),n,50.1µM,n
CCOc1cc(CNc2ccc(O)cc2)cc(Br)c1OCc1ccccc1F,4µM,n,n
Cc1ccc(S(=O)(=O)NC(=O)Nc2ccc(N(C)C)cc2)cc1,n,50µM,n
O=C1ON=C(c2ccccc2)/C1=C/c1ccc(O)cc1,n,u,u
O=C(NCC(=O)N(Cc1cccs1)C(C(=O)NC1CCCCC1)c1ccncc1)c1ccco1 (configuration not stated),n,45µM,u
CC1(C)Cc2c(c(-c3ccco3)nc3sc4c(NCCO)ncnc4c23)CO1,n,14µM,n
CCOC(=O)c1cnc2c(Cl)c(Cl)ccc2c1NCCN1CCOCC1,n,39.8µM!,n
Cc1cccc(C)c1NC(=O)CN(c1ccccn1)S(=O)(=O)c1ccccc1,n,n,n
CCOC(=O)c1sc(N)c(C(=O)OCC)c1COC(=O)C1CC(=O)N(Cc2ccco2)C1 (configuration not stated),n,40µM,n
O=C(CN1C(=O)C2C3C=CC(C3)C2C1=O)NCc1ccco1 (configuration not stated),n,n,n
O=C(Nc1ccc(N2CCC(N3CCCCC3)CC2)c(C(=O)O)c1)c1ccccc1,x,n,n
CC1CCc2nc3ccc(S(=O)(=O)N4CCC(C(=O)NC5CCCC5)CC4)cc3c(C(=O)O)c2C1 (configuration not stated),n,n,u
CC(=O)C1=NN(c2ccccc2)C2(S1)S/C(=C\c1ccccc1)C(=O)N2c1ccccc1 (configuration not stated),n,n,n
CC1(OC(=O)C2CCCC2)C(=O)C=C2C=C(c3ccsc3)N(CCN3CCOCC3)C=C2C1=O (configuration not stated),n,n,n
O=C1COc2ccc(C(=O)COC(=O)c3ccc([N+](=O)[O-])cc3Cl)cc2N1,n,40µM,n
COc1cc(/C=N/NC(=O)CN2CCOCC2)ccc1OCc1ccccc1,n,n,u
SMILES,AmpC inh no detg,Sm TGR inh,AmpC detergent
COc1ccc(/C=C\c2onc(C)c2S(=O)(=O)N2CCC(C(=O)Nc3ccc(Cl)cc3)CC2)cc1,x,n,n
CCCCNS(=O)(=O)c1ccc2nc(-c3cccnc3)cc(C(=O)NCCOC)c2c1,n,n,n
O=C(NCCc1ccc(Cl)cc1)C(=O)NCC(c1ccco1)S(=O)(=O)c1cccs1 (configuration not stated),x,39.8µM,n
O=C(Nc1ccc2[nH]c(=O)[nH]c2c1)c1ccc([N+](=O)[O-])o1,n,40µM,n
CCN(CC(=O)Nc1ccc2c(c1)OCCO2)C(=O)COc1ccc(C)cc1,n,n,n
c1cncc(CNc2ccc3c(c2)OCO3)c1,n,16µM,n
CCCN1C(C(=O)c2ccccc2)=C(OC(=O)C(C)(C)C)c2ccccc2S1(=O)=O,x,n,n
O=c1c2ccccc2nc2ccc(NCc3ccco3)nn12,n,u,n
Cc1noc(NC(=O)c2cccc(Cl)c2Cl)c1C#N,n,x,n
C=CCOc1ccc(/C=C2/C(=O)ON=C2C)cc1OC,n,n,n
O=C(NCCCN1CCCC1)c1ccc(CS(=O)(=O)c2ccc(Br)cc2)o1,n,n,n
CCOC(=O)c1ccc2ncc(C(=O)OCC)c(NCCCN3CCOCC3)c2c1,n,u,n
CSc1oc(-c2ccco2)nc1S(=O)(=O)c1ccc(F)cc1,n,44.7µM,n
O=C(NNC(=O)c1cc2ccccc2cc1O)Nc1ccc(F)cc1F,13µM,n,n
C=CCN1C(=O)c2ccc(C(=O)OCC(=O)N3CCN(c4ccccc4)CC3)cc2C1=O,u,n,u
O=C(NCc1ccco1)C1CCN(c2nnc(-n3cccc3)s2)CC1,0.794µM,n,n
COc1cccc(CN2CCN(C3CCN(c4ccccc4F)CC3)CC2CCO)c1 (configuration not stated),n,22µM,n
NC(=O)c1ccc(N=Cc2c(O)n(Cc3ccco3)c(=O)[nH]c2=O)cc1,n,40µM,n
CC(C)CNS(=O)(=O)c1cc(C(=O)OC2CCOC2=O)c(Cl)cc1Cl (configuration not stated),n,n,n
CCN(CC)S(=O)(=O)c1ccc(/C=C/C(=O)Nc2ccccc2N2CCOCC2)cc1,n,n,n
O=C(Cc1c(F)cccc1Cl)NCc1cccnc1,n,n,n
Cc1ccc(S(=O)(=O)N2[C@@H](c3cccc(Cl)c3)C(C(=O)O)=CC[C@H]2c2ccc3c(c2)OCO3)cc1,n,n,n
O=C(Nc1ccc(F)cc1)c1nc(S(=O)(=O)Cc2ccccc2)ncc1Cl,n,6.3µM,n
CCC(C)(C)NC(=O)c1ccc(S(=O)(=O)N2CCCCCC2)cc1,n,n,n
O=C(NCCCN1CCCC1=O)c1cccc(S(=O)(=O)Nc2ccc(F)cc2)c1,n,n,n
SMILES,AmpC inh no detg,Sm TGR inh,AmpC detergent
C=C(C)Cn1c(=O)c2c(nc3n2CCN3c2cc(C)cc(C)c2)n(C)c1=O,x,n,n
CCS(=O)(=O)N1CCC(C(=O)NCc2ccco2)CC1,n,n,n
Nc1nnc(/C=C/c2ccccc2)s1,n,n,n
CC1(OC(=O)C2CCCC2)C(=O)C=C2C=C(c3ccsc3)N(CCc3c[nH]c4ccccc34)C=C2C1=O (configuration not stated),n,u,n
CS(=O)(=O)N1N=C(c2cccs2)CC1c1ccccc1F (configuration not stated),n,n,n
Cc1cc(C)c(C(=O)COC(=O)c2ccc(NC(=O)CC#N)cc2)cc1C,6.3µM,n,n
Cc1ccc(N2C(=O)C(Cl)=C(NCCO)C2=O)c(C)c1,n,8.9µM,u
COc1ccc2c(c1)sc(=N)n2C,n,n,n
COc1ccc(N(CC(=O)NC2CCS(=O)(=O)C2)S(=O)(=O)c2cc(C)ccc2C)cc1 (configuration not stated),n,x,x
Cc1ccccc1NC(=O)CCCC(=O)c1ccccc1,n,n,n
CCNc1oc(COc2ccccc2F)nc1C#N,n,56µM,u

# Compound activity from PubChem BioAssay.
